Test results as given in PubChem BioAssay AID1159580 (chemical genetic matrix, 2015).
The campaign covered roughly 5,500 compounds. About 2,000 (36%) were called active. Inconclusive results (about 18%) are left out. Cut-off read from the data, not from the text of the source: active = normalized growth mostly below about 0.91 (no sharp cut-off); inconclusive = no clear call, values can overlap the other calls; inactive = mostly above about 0.92. This is one part of the list.

Test: chemical genetic growth profiling, strain panel (AID 1159580);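 note: tested at 20 µM; growth read once vehicle control cultures reached saturation at 30 °C; 1 = growth at the plate median or of vehicle wells; lower values mean less growth of the strain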
Conditions: growth OD

Measured: normalized growth

CC(=O)N[C@@H](CC(C)C)C(=O)O
inactive: S. cerevisiae deletion strains, locus YJR066W, strain TOR1, stronger effect = lower value 1.02 | S. cerevisiae deletion strains, locus YJR075W, strain HOC1, stronger effect = lower value 0.992 | S. cerevisiae deletion strains, locus YKL009W, strain mrt4, stronger effect = lower value 0.962 | S. cerevisiae deletion strains, locus YKL068W, stronger effect = lower value 0.977 | S. cerevisiae deletion strains, locus YKL085W, strain MDH1 (second series), stronger effect = lower value 0.972 | S. cerevisiae deletion strains, locus YKL085W, strain MDH1, stronger effect = lower value 0.972 | S. cerevisiae deletion strains, locus YKL160W, strain elf1, stronger effect = lower value 0.977 | S. cerevisiae deletion strains, locus YKL190W, strain CNB1, stronger effect = lower value 0.987 | S. cerevisiae deletion strains, locus YKR001C, strain vps1, stronger effect = lower value 1 | S. cerevisiae deletion strains, locus YKR026C, strain gcn3, stronger effect = lower value 0.979 | S. cerevisiae deletion strains, locus YKR091W, strain srl3, stronger effect = lower value 1 | S. cerevisiae deletion strains, locus YLL001W, strain dnm1, stronger effect = lower value 0.944 | S. cerevisiae deletion strains, locus YLL026W, stronger effect = lower value 0.985 | S. cerevisiae deletion strains, locus YLL041C, strain sdh2, stronger effect = lower value 0.995 | S. cerevisiae deletion strains, locus YLR027C, strain aat2, stronger effect = lower value 0.992 | S. cerevisiae deletion strains, locus YLR039C, strain RIC1, stronger effect = lower value 0.958 | S. cerevisiae deletion strains, locus YLR058C, strain SHM2, stronger effect = lower value 0.989 | S. cerevisiae deletion strains, locus YLR102C, strain apc9, stronger effect = lower value 0.988 | S. cerevisiae deletion strains, locus YLR113W, strain HOG1, stronger effect = lower value 1.05 | S. cerevisiae deletion strains, locus YLR221C, strain rsa3, stronger effect = lower value 1 | S. cerevisiae deletion strains, locus YLR258W, strain gsy2, stronger effect = lower value 0.997 | S. cerevisiae deletion strains, locus YLR262C, strain YPT6 (second series), stronger effect = lower value 0.983 | S. cerevisiae deletion strains, locus YLR262C, strain YPT6, stronger effect = lower value 0.954 | S. cerevisiae deletion strains, locus YLR268W, strain sec22, stronger effect = lower value 0.985 | S. cerevisiae deletion strains, locus YLR320W, strain mms22, stronger effect = lower value 1.02 | S. cerevisiae deletion strains, locus YLR330W, strain CHS5, stronger effect = lower value 0.972 | S. cerevisiae deletion strains, locus YLR342W, strain FKS1 (second series), stronger effect = lower value 0.973 | S. cerevisiae deletion strains, locus YLR342W, strain FKS1, stronger effect = lower value 0.984 | S. cerevisiae deletion strains, locus YLR357W, strain rsc2, stronger effect = lower value 0.99 | S. cerevisiae deletion strains, locus YLR370C, strain arc18, stronger effect = lower value 0.982 | S. cerevisiae deletion strains, locus YLR371W, strain rom2, stronger effect = lower value 0.982 | S. cerevisiae deletion strains, locus YLR384C, strain iki3, stronger effect = lower value 0.976 | S. cerevisiae deletion strains, locus YLR418C, strain cdc73, stronger effect = lower value 0.978 | S. cerevisiae deletion strains, locus YML016C, strain PPZ1, stronger effect = lower value 0.992 | S. cerevisiae deletion strains, locus YML032C, strain rad52, stronger effect = lower value 1 | S. cerevisiae deletion strains, locus YML120C, strain ndi1, stronger effect = lower value 0.976 | S. cerevisiae deletion strains, locus YML124C, strain tub3, stronger effect = lower value 0.995 | S. cerevisiae deletion strains, locus YMR058W, strain fet3, stronger effect = lower value 0.982 | S. cerevisiae deletion strains, locus YMR078C, strain ctf18, stronger effect = lower value 0.984 | S. cerevisiae deletion strains, locus YMR125W, strain sto1, stronger effect = lower value 0.994 | S. cerevisiae deletion strains, locus YMR129W, stronger effect = lower value 0.998 | S. cerevisiae deletion strains, locus YMR205C, strain PFK2, stronger effect = lower value 0.992 | S. cerevisiae deletion strains, locus YMR223W, strain ubp8, stronger effect = lower value 0.968 | S. cerevisiae deletion strains, locus YMR231W, strain pep5, stronger effect = lower value 0.991 | S. cerevisiae deletion strains, locus YMR263W, strain SAP30, stronger effect = lower value 0.998 | S. cerevisiae deletion strains, locus YMR307W, strain GAS1, stronger effect = lower value 0.982 | S. cerevisiae deletion strains, locus YNL067W, strain RPL9B, stronger effect = lower value 1.03 | S. cerevisiae deletion strains, locus YNL071W, strain lat1, stronger effect = lower value 1.01 | S. cerevisiae deletion strains, locus YNL183C, strain NPR1, stronger effect = lower value 0.958 | S. cerevisiae deletion strains, locus YNL209W, strain ssb2, stronger effect = lower value 0.99 | S. cerevisiae deletion strains, locus YNL233W, strain BNI4, stronger effect = lower value 1.04 | S. cerevisiae deletion strains, locus YNL248C, strain rpa49, stronger effect = lower value 0.989 | S. cerevisiae deletion strains, locus YNL250W, strain rad50, stronger effect = lower value 0.96 | S. cerevisiae deletion strains, locus YNL271C, strain bni1, stronger effect = lower value 0.979 | S. cerevisiae deletion strains, locus YNL298W, strain CLA4, stronger effect = lower value 0.976 | S. cerevisiae deletion strains, locus YNL307C, strain MCK1, stronger effect = lower value 0.991 | S. cerevisiae deletion strains, locus YNL322C, strain KRE1 (second series), stronger effect = lower value 0.991 | S. cerevisiae deletion strains, locus YNR049C, strain mso1, stronger effect = lower value 0.988 | S. cerevisiae deletion strains, locus YNR052C, strain pop2, stronger effect = lower value 0.986 | S. cerevisiae deletion strains, locus YOL006C, strain TOP1, stronger effect = lower value 1.1 | S. cerevisiae deletion strains, locus YOL012C, strain htz1 1.43 | S. cerevisiae deletion strains, locus YOL147C, strain pex11, stronger effect = lower value 0.98 | S. cerevisiae deletion strains, locus YOR001W, strain rrp6, stronger effect = lower value 0.971 | S. cerevisiae deletion strains, locus YOR061W, strain CKA2, stronger effect = lower value 0.986 | S. cerevisiae deletion strains, locus YOR069W, strain VPS5, stronger effect = lower value 0.982 | S. cerevisiae deletion strains, locus YOR070C, strain gyp1, stronger effect = lower value 1 | S. cerevisiae deletion strains, locus YOR080W, strain dia2, stronger effect = lower value 0.982 | S. cerevisiae deletion strains, locus YOR083W, strain WHI5, stronger effect = lower value 0.976 | S. cerevisiae deletion strains, locus YOR106W, strain vam3, stronger effect = lower value 0.974 | S. cerevisiae deletion strains, locus YOR136W, strain idh2, stronger effect = lower value 0.992 | S. cerevisiae deletion strains, locus YOR144C, strain elg1, stronger effect = lower value 0.996 | S. cerevisiae deletion strains, locus YOR184W, strain ser1, stronger effect = lower value 0.983 | S. cerevisiae deletion strains, locus YOR231W, strain MKK1, stronger effect = lower value 1.02 | S. cerevisiae deletion strains, locus YOR265W, strain rbl2, stronger effect = lower value 0.998 | S. cerevisiae deletion strains, locus YOR270C, strain vph1, stronger effect = lower value 0.996 | S. cerevisiae deletion strains, locus YOR290C, strain snf2, stronger effect = lower value 1.01 | S. cerevisiae deletion strains, locus YOR316C, strain cot1, stronger effect = lower value 1 | S. cerevisiae deletion strains, locus YPL051W, strain arl3, stronger effect = lower value 0.992 | S. cerevisiae deletion strains, locus YPL078C, strain atp4, stronger effect = lower value 0.955 | S. cerevisiae deletion strains, locus YPL106C, strain sse1, stronger effect = lower value 0.994 | S. cerevisiae deletion strains, locus YPL240C, strain hsp82, stronger effect = lower value 0.979 | S. cerevisiae deletion strains, locus YPL256C, strain CLN2, stronger effect = lower value 1.04 | S. cerevisiae deletion strains, locus YPR119W, strain clb2, stronger effect = lower value 0.99 | S. cerevisiae deletion strains, locus YPR141C, strain kar3, stronger effect = lower value 0.974 | S. cerevisiae deletion strains, locus YPR163C, strain tif3, stronger effect = lower value 0.977 | S. cerevisiae deletion strains, locus YPR167C, strain met16, stronger effect = lower value 0.985 | S. cerevisiae deletion strains, strain wtn01, stronger effect = lower value 0.991 | S. cerevisiae strains, strain wild type, stronger effect = lower value 0.999
